The record followed here is PubChem BioAssay.

Structures are written as SMILES. Activity calls are given as the source filed them.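 How the source made its calls, unless noted: active means mean z-score across replicates of 1.96 or higher in either the MELAS or the Rieske mutant cell line; inactive means the rest.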

Assay [1] is described as follows: viability loss with induced miR-34 in A549 – imaging, A549 dox-inducible miR-34, nuclei and caspase counts, primary screen (AID 1347080;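 active means compounds whose cell count with miR-34 switched on is under 0.7 times the count with it off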). The conditions noted are these: A549 miR-34 inducible, Hoechst nuclei count, 48 h.
Assay [2] is described as follows: MELAS cybrid and Rieske KO viability enhancers – cell-based, MELAS cybrids, Rieske KO mouse fibroblasts, CellTiter-Glo, primary screen (AID 1508586).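 Further: z relative to plate mean and SD of compound and empty wells.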 The conditions noted are these: low glucose. Background: In ATP-based viability assays light output follows the ATP content of the culture.
[3] abbreviates: stronger effect = lower value, cell number ratio, induced over uninduced.
The mark [4] stands for this setting: measured here: relative caspase fold change +Dox/-Dox.
The mark [5] stands for this setting: measured here: total cells with miR-34 induction, stronger effect = lower value.
[6] abbreviates: measured here: total cells without miR-34 induction.
Where [7] appears, read: MELAS cybrid survival, CellTiter-Glo 48 h, stronger effect = higher value.
Where [8] appears, read: Rieske KO mouse fibroblast survival, CellTiter-Glo 72 h.
Further: test concentration not given here.

For the molecule `COC(=O)C1=COC(O)[C@@H]2C(CO)=CC[C@H]12` (some centres not stated), the fold change in assay [1] (setting [3]) was 0.899 (inactive); in assay [1] (setting [4]) it was 1. In addition, the values for the cell count in assay [1] (setting [5]) and in assay [1] (setting [6]) were 8660 and 9630, respectively. Moreover, the values for the z-score in assay [2] (setting [7]) and in assay [2] (setting [8]) were -0.314 (inactive) and -0.656, respectively.

Take `FC(F)(F)c1ccc(C=Cc2nc(COc3ccc(CCCCn4ccnn4)cc3)co2)cc1`: the fold change in assay [1] (setting [3]) is 0.766 (inactive); in assay [1] (setting [4]), 1.23. Besides, the cell count in assay [1] (setting [5]) turned out to be 4190; in assay [1] (setting [6]) it was 5470. Also, the z-score in assay [2] (setting [7]) was -0.189 (inactive); in assay [2] (setting [8]), -0.508.

For the molecule `CC(Oc1cc(-n2cnc3ccc(CN4CCN(C)CC4)cc32)sc1C(N)=O)c1ccccc1C(F)(F)F` (configuration not stated), the fold change in assay [1] (setting [3]) was 1.2 (inactive); in assay [1] (setting [4]), 0.688. The cell count came to 1290 in assay [1] (setting [5]) and 1080 in assay [1] (setting [6]). Moreover, the z-score was 0.375 (inactive) in assay [2] (setting [7]) and 1.78 in assay [2] (setting [8]).

Turning to `CNC(=O)C(Cc1ccccc1)NC(=O)C(CC(C)C)C(CSc1cccs1)C(=O)NO` (configuration not stated), the fold change in assay [1] (setting [3]) is 0.843 (inactive); in assay [1] (setting [4]), 0.442. Besides, the cell count in assay [1] (setting [5]) was 6630; in assay [1] (setting [6]) it was 7870. Also, the z-score is 0.43 (inactive) in assay [2] (setting [7]) and 1.14 in assay [2] (setting [8]).

Regarding `CC(NC(=O)Cc1cc(F)cc(F)c1)C(=O)NC(C(=O)OC(C)(C)C)c1ccccc1` (configuration not stated), the fold change in assay [1] (setting [3]) is 0.856 (inactive); in assay [1] (setting [4]), 0.819. Also, the cell count in assay [1] (setting [5]) was determined as 7300; in assay [1] (setting [6]) it was 8530. In addition, the z-score was -0.187 (inactive) in assay [2] (setting [7]) and 0.801 in assay [2] (setting [8]).

Regarding `O=C(C=Cc1cccc(S(=O)(=O)Nc2ccccc2)c1)NO`, the fold change was 0.967 (inactive) in assay [1] (setting [3]) and 0.71 in assay [1] (setting [4]). Further, the cell count in assay [1] (setting [5]) is 1120; in assay [1] (setting [6]), 1160. Besides, the figures for the z-score in assay [2] (setting [7]) and in assay [2] (setting [8]) were 0.973 (inactive) and 1.18, respectively.

For the molecule `O=C1c2c(O)cc(O)cc2OC(c2cc(O)c(O)c(O)c2)C1O` (configuration not stated), the fold change was 0.92 (inactive) in assay [1] (setting [3]) and 0.77 in assay [1] (setting [4]). Also, the cell count came to 9760 in assay [1] (setting [5]) and 10600 in assay [1] (setting [6]). The z-score in assay [2] (setting [7]) was -0.325 (inactive); in assay [2] (setting [8]) it was 0.635.

Consider `CC(NC(=O)Cc1cc(F)cc(F)c1)C(=O)NC1C(=O)N(C)c2ccccc2-c2ccccc21` (configuration not stated), for which the fold change in assay [1] (setting [3]) is 0.913 (inactive); in assay [1] (setting [4]), 0.674. Further, the cell count in assay [1] (setting [5]) amounted to 8480; in assay [1] (setting [6]), 9280. Moreover, the z-score in assay [2] (setting [7]) is -0.38 (inactive); in assay [2] (setting [8]), 1.69.

For the molecule `O=C(O)C1=CC(O)C(O)C(O)C1` (configuration not stated), the values for the fold change in assay [1] (setting [3]) and in assay [1] (setting [4]) were 0.975 (inactive) and 0.723, respectively. Besides, the cell count turned out to be 9710 in assay [1] (setting [5]) and 9960 in assay [1] (setting [6]). The z-score in assay [2] (setting [7]) is -0.355 (inactive); in assay [2] (setting [8]) it was 0.667.

`O=c1ncccn1C1OC(CO)C(O)C1O` (configuration not stated): the fold change is 0.912 (inactive) in assay [1] (setting [3]) and 0.461 in assay [1] (setting [4]). Further, the results for the cell count in assay [1] (setting [5]) and in assay [1] (setting [6]) were 8580 and 9410, respectively. Further, the z-score in assay [2] (setting [7]) was -0.447 (inactive); in assay [2] (setting [8]), -1.06.

Take `CC(C)OC(=O)OCOP(=O)(COC(C)Cn1cnc2c(N)ncnc21)OCOC(=O)OC(C)C` (configuration not stated): the fold change in assay [1] (setting [3]) is 0.941 (inactive); in assay [1] (setting [4]), 0.831. For the same molecule, the values for the cell count in assay [1] (setting [5]) and in assay [1] (setting [6]) were 7870 and 8370, respectively. In addition, the results for the z-score in assay [2] (setting [7]) and in assay [2] (setting [8]) were -0.399 (inactive) and 0.463, respectively.

In the case of `C[C@]12C=CC(=O)C=C1CC[C@H]1[C@@H]3CC(O)[C@@](O)(C(=O)CO)[C@@]3(C)CC(O)[C@]12F` (some centres not stated), the values for the fold change in assay [1] (setting [3]) and in assay [1] (setting [4]) were 0.898 (inactive) and 0.627, respectively. The cell count was found to be 5780 in assay [1] (setting [5]) and 6430 in assay [1] (setting [6]). The results for the z-score in assay [2] (setting [7]) and in assay [2] (setting [8]) were 0.159 (inactive) and -0.119, respectively.

`O=C(O)c1ccc(C=C2SC(=S)N(c3cccc(C(F)(F)F)c3)C2=O)cc1`: the fold change in assay [1] (setting [3]) was 0.824 (inactive); in assay [1] (setting [4]), 0.518. Further, the cell count in assay [1] (setting [5]) turned out to be 6780; in assay [1] (setting [6]), 8220. Moreover, the z-score in assay [2] (setting [7]) was -0.207 (inactive); in assay [2] (setting [8]) it was -3.49.

Turning to `CCN(CC)C(=O)C(C#N)=Cc1cc(O)c(O)c([N+](=O)[O-])c1`, the values for the fold change in assay [1] (setting [3]) and in assay [1] (setting [4]) were 1.2 (inactive) and 1.41, respectively. Also, the results for the cell count in assay [1] (setting [5]) and in assay [1] (setting [6]) were 8600 and 7190, respectively. Moreover, the z-score in assay [2] (setting [7]) is -0.263 (inactive); in assay [2] (setting [8]), -0.169.

`COc1cc(OC)c(C=CS(=O)(=O)Cc2ccc(OC)c(NCC(=O)O)c2)c(OC)c1`: the figures for the fold change in assay [1] (setting [3]) and in assay [1] (setting [4]) were 1.02 (inactive) and 0.641, respectively. Besides, the cell count stood at 1610 in assay [1] (setting [5]) and 1580 in assay [1] (setting [6]). For the same molecule, the z-score in assay [2] (setting [7]) was 0.468 (inactive); in assay [2] (setting [8]) it was -0.375.

As to `C#CCNC1CCc2ccccc21` (configuration not stated), the values for the fold change in assay [1] (setting [3]) and in assay [1] (setting [4]) were 1.01 (inactive) and 0.344, respectively. The cell count in assay [1] (setting [5]) was found to be 8040; in assay [1] (setting [6]), 7960. Further, the z-score in assay [2] (setting [7]) is -0.195 (inactive); in assay [2] (setting [8]), -0.00726.

For the molecule `CC(O)=C(C#N)C(=O)Nc1ccc(C(F)(F)F)cc1`, the fold change in assay [1] (setting [3]) is 0.904 (inactive); in assay [1] (setting [4]), 1.22. Besides, the cell count in assay [1] (setting [5]) was 7860; in assay [1] (setting [6]) it was 8690. Further, the figures for the z-score in assay [2] (setting [7]) and in assay [2] (setting [8]) were -0.297 (inactive) and -0.28, respectively.

In the case of `COC1C=CC=C(C)C(=O)NC2=CC(=O)C(NCCN(C)C)=C(CC(C)CC(OC)C(O)C(C)C=C(C)C1OC(N)=O)C2=O` (configuration not stated), the fold change in assay [1] (setting [3]) is 1.03 (inactive); in assay [1] (setting [4]), 1.2. Further, the cell count was found to be 1450 in assay [1] (setting [5]) and 1410 in assay [1] (setting [6]). The values for the z-score in assay [2] (setting [7]) and in assay [2] (setting [8]) were 2.44 (active) and -2.5, respectively.

`NCCCCCNCC12CC3CC(CC(C3)C1)C2`: the fold change in assay [1] (setting [3]) was 0.991 (inactive); in assay [1] (setting [4]), 0.726. Moreover, the figures for the cell count in assay [1] (setting [5]) and in assay [1] (setting [6]) were 8590 and 8670, respectively. Also, the figures for the z-score in assay [2] (setting [7]) and in assay [2] (setting [8]) were -0.291 (inactive) and -0.0827, respectively.

Regarding `CC1(C)O[C@H]2CC(=O)OC[C@]23[C@H]2CC[C@@]4(C)C(c5ccoc5)OC(=O)C5O[C@]54[C@@]2(C)C(=O)C[C@@H]13` (some centres not stated), the fold change is 0.854 (inactive) in assay [1] (setting [3]) and 0.906 in assay [1] (setting [4]). Also, the cell count in assay [1] (setting [5]) amounted to 8580; in assay [1] (setting [6]), 10000. For the same molecule, the z-score was -0.275 (inactive) in assay [2] (setting [7]) and -0.503 in assay [2] (setting [8]).

As for `CC1(C)C(OC2OC(C(=O)O)C(O)C(O)C2OC2OC(C(=O)O)C(O)C(O)C2O)CC[C@@]2(C)[C@H]1CC[C@]1(C)[C@H]2C(=O)C=C2[C@H]3C[C@@](C)(C(=O)O)CC[C@]3(C)CC[C@]21C` (some centres not stated), the fold change in assay [1] (setting [3]) was 0.916 (inactive); in assay [1] (setting [4]) it was 0.946. The results for the cell count in assay [1] (setting [5]) and in assay [1] (setting [6]) were 8230 and 8990, respectively. The results for the z-score in assay [2] (setting [7]) and in assay [2] (setting [8]) were -0.0747 (inactive) and -0.803, respectively.

`COc1cc2c(cc1Cc1cccc(Cl)c1F)c(=O)c(C(=O)O)cn2C(CO)C(C)C` (configuration not stated): the fold change is 0.611 (active) in assay [1] (setting [3]) and 1.26 in assay [1] (setting [4]). In addition, the cell count in assay [1] (setting [5]) turned out to be 3970; in assay [1] (setting [6]) it was 6500. For the same molecule, the z-score is -0.198 (inactive) in assay [2] (setting [7]) and 0.532 in assay [2] (setting [8]).
